SMILES strings stand for the structures.

The experiment has as its system Plasmodium falciparum. Kind of experiment: GSK_TCMDC: Inhibition of Plasmodium falciparum 3D7 in whole red blood cells, using parasite LDH activity as an index of growth. Test compounds present at 2uM. The class given is functional.
As a reminder, the Inhibition is the percentage by which the read-out fell short of the control. Read a high Inhibition as a strong effect. `Cc1ccc(C(O)CNc2ccnc(Nc3cccc(-c4csc(C)n4)c3)n2)cc1` (centres undefined) gave an Inhibition of 92%. As for `CCOc1cc(C(=O)Nc2ccc3nc(N4CCCCC4)cc(C)c3c2)cc(OCC)c1OCC`, the Inhibition was 100%.

Turning to `O=C(NCc1cccc(Br)c1)c1ccc(CNC2CCN(Cc3ccccc3)CC2)cc1.O=C(O)C(F)(F)F`, the Inhibition is 100%. With `CN(c1ccccc1C(=O)Nc1ccccc1Oc1ccccc1)S(=O)(=O)c1ccccc1`, the Inhibition stood at 90%. For `Cc1sc2nc(CSc3ccccc3)nc(N3CCN(CC(=O)NC4CC4)CC3)c2c1C`, the Inhibition was determined as 96%.

As to `NC(=O)c1cccc(C(=O)Nc2cccc(-c3ccc(-c4nc5cc(C(F)(F)F)ccc5[nH]4)cc3)c2)c1`, the Inhibition stood at 100%. Compound `Cc1oc(-c2cccc(Oc3ccccc3)c2)nc1CN(Cc1cnn(C)c1)C(C)C` registered an Inhibition of 89%. In turn, `NS(=O)(=O)c1cccc(N/C=C2\C(=O)Nc3ccc(S(=O)(=O)Cc4c(Cl)cccc4Cl)cc32)c1` gave an Inhibition of 92%. Compound `C(=N\Nc1nccc2sc(-c3cccnc3)cc12)/c1cccnc1` had an Inhibition of 98%. Then `COc1cc2c(c(Cl)c1OC)CCN(C(=O)C(F)(F)F)CC2c1ccccc1` (centres undefined), with 100%; and `C[C@H](CNc1ccnc(Nc2ccc3[nH]c(=O)[nH]c3c2)n1)c1ccccc1.O=CO`, with 100%. `OC(CN1CCN(C2CCCCC2)CC1)Cn1c2ccccc2c2cc(Br)ccc21` (centres undefined) returned an Inhibition of 97%.

For the compound `Cc1[nH]c(C)c(-c2ccc(-c3ccc(C(F)F)cc3)nc2)c(=O)c1Cl`, the Inhibition worked out at 97%. `Cl.O=c1cc(NCCCNCc2ccc(Cl)c(Cl)c2)[nH]c2cc(Cl)ccc12` showed an Inhibition of 95%.

(Values after ChEMBL document CHEMBL1157539, “Thousands of chemical starting points for antimalarial lead identification” (Nature, 2010).)
